Assay results from PubChem BioAssay (Tox21).
Calls of active or inactive are those of the source. Calls follow the shape of the dose curve; as a rule, active = well fitted curve in the direction sought with a large enough effect in the repeat runs; inconclusive = weak or mixed curves; inactive = flat fitted curve, though single readings scatter.

assay: qHTS assay to test for compound auto fluorescence at 460 nm (blue) in HepG2 cells (AID 720687); conditions: autofluorescence 405/460 nm, 1 h; series mostly up to 91.3 µM
Method in brief: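 HepG2 cells in MEM with 10% FBS, attached overnight at 37 C, were exposed to compound or DMSO for 1 hr at 37 C, 5% CO2. Blue fluorescence was read at 405/460 nm, with triamterene as reference fluorophore.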

SMILES | outcome
COP(=O)(OC)C(O)C(Cl)(Cl)Cl (configuration not stated) | inactive
Cc1cc(Cl)ccc1OCC(=O)O | inactive
CCCC[n+]1ccccc1C | inactive
O=C(O)COc1ccc(Cl)cc1Cl | inactive
CC(=O)[O][Hg][c]1ccccc1 | inactive
O=C(O)C(Cl)Cl | inactive
CCCC[n+]1ccc(C)cc1 | inactive
O=c1nc(O)n(Cl)c(=O)n1Cl | inactive
CCCCCCCCCCCCCC[P+](CCCCCC)(CCCCCC)CCCCCC | inactive
CCC(=O)C(CC(C)N(C)C)(c1ccccc1)c1ccccc1 (configuration not stated) | inactive
O=C(O)C(Cl)(Cl)Cl | inactive
CCC[N+]1(C)CCCC1 | inactive
O=C(O)CC(O)(CC(=O)O)C(=O)O | inactive
CC(Cl)(Cl)C(=O)O | inactive
Nc1ccc(Cl)cc1 | inactive
O=C(O)CCl | inactive

SMILES | outcome
CCCCn1cc[n+](C)c1C | inactive
CC[N+](CC)(CC)CC | inactive
O=C(O)c1nc(Cl)ccc1Cl | inactive
Cc1cc(Cl)ccc1N | inactive
CCCCCCCCCCn1cc[n+](C)c1 | inactive
COc1ccc(N)cc1 | inactive
Nc1ccccc1 | inactive
CCCC[n+]1ccccc1 | inactive
CC(=O)O | inactive
O=c1[nH]c(=O)n(Cl)c(=O)n1Cl | inactive
O=P1(N(CCCl)CCCl)NCCCO1 (configuration not stated) | inactive
Cc1cc(-c2ccc(N)c(C)c2)ccc1N | inactive
C1CCC(NC2CCCCC2)CC1 | inactive
COCC(=O)N(c1c(C)cccc1C)C(C)C(=O)OC (configuration not stated) | inactive
CN(C)[C@@H]1C(=O)C(C(N)=O)=C(O)[C@@]2(O)C(=O)C3=C(O)c4c(O)cccc4[C@@](C)(O)[C@H]3[C@H](O)[C@@H]12 | inactive
CCCn1cc[n+](C)c1 | inactive
